This is an account of results in PubChem BioAssay (NCI).

Compounds without any hit were thinned out: in the full panel of roughly 83,000, 20% have a hit.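 48-hour exposure, single concentration, 96-well plates; percent growth endpoint where 0 means no net growth. Active: below 10.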 Values without a mark were called inactive. Active and inactive are the calls of the source.

Holding throughout (assay): NCI-60 one-dose screen, 48 h (100 = growth as untreated, 0 = no growth, -100 = all killed)
Common to all, as to conditions: 10 µM unless noted

In test [1] the test system is T-47D breast.
Test [2] relates to BT-549 breast.
Test [3] concerns MDA-MB-435 melanoma.
Test [4] relates to SW-620 colon.
In test [5] the test system is MCF7 breast.
Test [6] has as its system HCT-116 colon.
Test [7] concerns HCC-2998 colon.
Test [8] deals with KM12 colon.

Turning to `COc1cc(C2CC(c3cccc(Nc4ccnc5cc(Cl)ccc45)c3)=NN2c2ccccc2)cc(OC)c1OC` (centres undefined), the growth in test [1] is 42.9%; in test [2] it was 88.6%; in test [3], 24.4%; in test [4], 37.8%; in test [5], 60.6%; in test [6], 64.8%. In addition, the growth in test [7] was 91.8%; in test [8], 40.7%.
`O=C(Nc1ccc(OS(=O)(=O)c2ccc(F)cc2)cc1)C12CC3CC(CC(C3)C1)C2`: the growth in test [1] is 31.3%; in test [2] it was 71.9%; in test [3], 82.9%; in test [4], 39.4%; in test [5] it was 34%; in test [6], 33.7%. Moreover, the values for the growth in test [7] and in test [8] were 40.6% and 37.3%, respectively.
As for `CCCc1n(Cc2ccc3ccccc3n2)cc[n+]1Cc1ccc2ccccc2n1`, the growth in test [1] was 7.17% (active); in test [2], 13.9%; in test [3], 7.6% (active); in test [4] it was 36.7%; in test [5] it was 15.3%; in test [6], 22.9%. Further, the growth is 26.2% in test [7] and 15.7% in test [8].
Take `COc1ccc(-n2nc(C(=O)NCC(=O)Nc3nc4cc(OC)ccc4s3)c3ccccc3c2=O)cc1`: the growth in test [1] was 17%; in test [2], -23.4% (active); in test [3], 42.5%; in test [4], 47.6%; in test [5], -6.52% (active); in test [6], 2.56% (active). Besides, the growth in test [7] is 55.8%; in test [8], 18.2%.
For the compound `COc1ccc([C@@H]2[C@@H](Cl)C(=O)N2c2cc(OC)c(OC)c(OC)c2)cc1C`, the growth was 77.7% in test [1]; 6.51% (active) in test [2]; -33.7% (active) in test [3]; 26.7% in test [4]; 20.5% in test [5]; 3.33% (active) in test [6]. Besides, the growth in test [7] was 19.5%; in test [8], 12.8%.
`CCOc1ccc([C@@H]2[C@@H](Oc3ccccc3)C(=O)N2c2cc(OC)c(OC)c(OC)c2)cc1`: the growth in test [1] is 91.8%; in test [2], -18.2% (active); in test [3] it was -25% (active); in test [4] it was 20.8%; in test [5], 16.9%; in test [6] it was -3.96% (active). Further, the results for the growth in test [7] and in test [8] were 16.2% and 11.5%, respectively.
`CN1CCN(Cc2ccc(NC(=O)c3cnc(F)c(C#Cc4cnc(N)c5ncccc45)c3)cc2C(F)(F)F)CC1`: the growth was 30.3% in test [1]; 41.9% in test [2]; 10.2% in test [3]; 8.66% (active) in test [4]; 42.6% in test [5]; 7.2% (active) in test [6]. The figures for the growth in test [7] and in test [8] were 40.7% and 11.2%, respectively.
Turning to `CCc1oc2ccccc2c1C(=O)c1cc(I)c(O)c(I)c1`, the growth was 98.9% in test [1]; 39.3% in test [2]; -25.9% (active) in test [3]; 19.2% in test [4]; 33.8% in test [5]; 22.3% in test [6]. In addition, the growth in test [7] is 53.3%; in test [8] it was 27.2%.
Turning to `CC1=C(O)C(=O)C(c2c(C)cc(C)c(Br)c2C)=C(O)C1=O`, the growth in test [1] is 83.3%; in test [2], 73.1%; in test [3], 73.2%; in test [4] it was 85.5%; in test [5] it was 56.5%; in test [6] it was 54.4%. Besides, the growth in test [7] is 63%; in test [8] it was 67.7%.
Regarding `CC1=C(C(=O)Nc2ccc(F)cc2)C(c2ccccc2)C2=C(CC(C)(C)CC2=O)N1` (centres undefined), the growth is 63.6% in test [1]; 91.1% in test [2]; 90.3% in test [3]; 89.7% in test [4]; 67.1% in test [5]; 73.6% in test [6]. For the same compound, the results for the growth in test [7] and in test [8] were 103% and 84.5%, respectively.
Regarding `COc1c(C(=O)/C=C/c2ccc(C)o2)c(O)cc2occc12`, the growth is 66.6% in test [1]; 67.5% in test [2]; -28.3% (active) in test [3]; 32.1% in test [4]; 38.5% in test [5]; 52.8% in test [6]. For the same compound, the growth in test [7] is 79.4%; in test [8], 45.4%.
For the compound `Clc1ccccc1Nc1nnc(-c2ccncc2)s1`, the growth in test [1] is 89.5%; in test [2], 90.4%; in test [3], 93.6%; in test [4], 91.6%; in test [5], 96%; in test [6] it was 102%. The growth in test [7] is 106%; in test [8], 107%.
For `O=C1C2=C(C(=O)c3c(O)ccc(O)c31)N(c1ccc(N3CCOCC3)nc1)Cc1ccccc1O2`, the growth is -41% (active) in test [1]; -78.5% (active) in test [2]; -28.6% (active) in test [3]; -54.3% (active) in test [4]; -34.2% (active) in test [5]; -84.5% (active) in test [6]. Further, the growth in test [7] is -66.3% (active); in test [8] it was -34.9% (active).
